Rows were chosen to be rich in hits. Some 3.3% of all compounds tested hit in one or more screens of this group.
AmpC inh no detg = inhibitors of E. coli AmpC beta-lactamase without detergent. AID 485341. 330,000 compounds, 0.52% hits. AmpC nitrocefin hydrolysis, absorbance 480 nm, 0.0001% Triton. Potency, µM (top dose mostly 57.1 µM), for the others: top-dose activity change, negative = inhibition, most hits filed as inhibitors;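 note: plate controls were no compound for no effect and no enzyme for full effect; nearly all actives have a fitted effect of over 20% in size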
Target sequence (P00811 whole entry, looked up): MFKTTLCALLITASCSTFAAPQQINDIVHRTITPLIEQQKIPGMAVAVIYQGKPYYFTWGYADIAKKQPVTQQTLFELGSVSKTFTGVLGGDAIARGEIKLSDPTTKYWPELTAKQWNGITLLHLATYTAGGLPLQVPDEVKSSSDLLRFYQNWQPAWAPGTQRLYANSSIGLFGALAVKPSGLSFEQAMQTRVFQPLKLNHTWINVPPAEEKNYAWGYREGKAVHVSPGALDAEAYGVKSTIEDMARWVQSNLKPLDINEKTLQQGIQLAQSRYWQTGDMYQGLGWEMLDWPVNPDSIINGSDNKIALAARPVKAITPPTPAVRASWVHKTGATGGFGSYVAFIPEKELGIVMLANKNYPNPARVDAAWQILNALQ
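20 mM phosphate pH 7.0 + 0.01% (detergent screen) or 0.0001% Triton X-100; 5.3 nM AmpC reagent; cpd preinc 15 min RT; nitrocefin (800 uM stock) to start; A480 q20 s × 4 min; Activity was normalised to no-enzyme and no-compound control wells.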
AmpC detergent = inhibitors of E. coli AmpC beta-lactamase with detergent | AmpC hydrolysis of nitrocefin, absorbance 480 nm, 0.01% Triton | Potency, µM (highest dose often 114 µM), inactives show top-dose activity change, negative = inhibition, hits mostly inhibitors | 370,000 compounds, 0.041% hits | AID 485294;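 note: 0% = no-compound wells and -100% = no-enzyme wells; nearly all actives have a fitted effect of over 25% in size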
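20 mM phosphate pH 7.0 + 0.01% (detergent screen) or 0.0001% Triton X-100; 5.3 nM AmpC reagent; cpd preinc 15 min RT; nitrocefin (800 uM stock) to start; A480 q20 s × 4 min; Activity was normalised to no-enzyme and no-compound control wells.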
Sm TGR block = inhibitors of Schistosoma mansoni thioredoxin glutathione reductase; Q962Y6; purified TGR, DTNB reduction, TNB absorbance 405 nm; Potency, µM (titrated, usually from 114 µM), without a hit: at the highest dose activity change, negative = inhibition, usual class: inhibitors; 360,000 compounds, 3% hits; AID 485364; note: nearly all actives have a fitted effect of over 60% in size
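Kinetic colorimetric format: TGR-catalysed, NADPH-driven DTNB reduction monitored via TNB absorbance. Enzyme dispensed at 20 nM; compound exposure 15 min at room temperature before reaction start.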
* hit, by the source's call; ? = inconclusive; nt = not tested or not shown; [ ] = dose if it differs, or a comment. Calls come from the whole dose curve; as a rule, active = well fitted curve in the direction sought with a large enough effect; inconclusive = small, poorly fitted or top-dose-only effect, or another doubt; inactive = no such curve, though single readings can be large; an effect the other way counts as inactive or inconclusive. Unless noted, % is set by controls: 0 for no effect and ±100 for the full control effect; potency is the fitted concentration of half-maximal effect.

SMILES | AmpC inh no detg | AmpC detergent | Sm TGR block
COc1cc(NC(=O)c2cnn(-c3cccc(F)c3)c2C2CCNCC2)cc(OC)c1OC | nt | 12.8% | 1.4%
CCC1=[N+](C)CCn2c(C)ccc21 | -17.1% | ? | 5.9%
COc1cccc(-c2noc(CCCC(=O)Nc3ccc(C(N)=O)cc3)n2)c1 | -33.7% | -1.9% | -4.4%
COc1cccc(CN2CCN(Cc3c(C)nn(C(C)C)c3C)CC2CCO)c1 (configuration not stated) | 23.7% | -8.0% | -7.8%[57.1 µM]
Cc1ccc(NS(=O)(=O)c2c(C(=O)N3CCC(C)CC3)c(C)n(C)c2C)cc1Cl | nt | 7.5% | 3.6%
CCOc1cc(C(c2c(C)[nH]n(-c3ccccc3)c2=O)c2c(C)[nH]n(-c3ccccc3)c2=O)ccc1O | nt | -2.7% | 3.16µM*
O=C(COCc1cc(-c2ccc3c(c2)OCO3)on1)N1CCN(c2ccccc2)CC1 | 30.9% | 3.9% | 0.7%
CCc1ccc(NC(=O)CCn2cccc2)cc1 | -13.2% | -5.8% | ?
Cc1ccccc1N1CCN(C(=O)c2ccccc2NC(=O)/C=C\C(=O)O)CC1 | -13.6% | -14.5% | ?
O=C(NCCc1ccccc1)C1CCC(CNS(=O)(=O)c2cccs2)CC1 (configuration not stated) | -18.3% | -5.1% | -7.4%
COc1ccc(C(=O)/C=C/Nc2ccc([N+](=O)[O-])cc2C)c(OC)c1 | 1.26µM* | 0.6% | 3.0%
COc1ccc(-n2cnnc2SC(C)C(=O)Nc2cccc([N+](=O)[O-])c2)cc1 (configuration not stated) | -14.0% | -1.4% | -1.4%
COc1cc(/C=C2\N=C(C)OC2=O)cc(Cl)c1OC(C)=O | -11.9% | -6.5% | 10µM*
O=C(COC(=O)c1cccc(Cl)c1Cl)NCc1cccs1 | -12.7% | 3.0% | -20.8%
O=C(C1CCC1)N1CCN(c2ccc(Cl)cc2)CC1 | 8.4% | -10.4% | -1.3%
O=C(NCCc1ccc(F)cc1)C(=O)NCC(c1ccco1)S(=O)(=O)c1ccccc1 (configuration not stated) | nt | 2.7% | -23.1%
O=C(C1=C[C@H](c2csc3ccccc23)C[C@H](OCc2ccc(CO)cc2)O1)N1CCN(Cc2ccccc2)CC1 | 81.9% | 0.6% | 14.1µM*
C/C(=N\NC(=O)c1cc(O)ccc1O)c1cccc(NC(=O)c2cccc(Cl)c2)c1 | -39.4% | 2.1% | 63.1µM*
CC(=O)COC(=O)C1CCN(S(=O)(=O)c2cc([N+](=O)[O-])ccc2Cl)CC1 | -17.6% | 1.8% | 7.94µM*
CCC(Sc1nc(=O)cc(N)n1CCc1ccccc1)C(=O)Nc1cc(C)on1 (configuration not stated) | 2.82µM* | ? | 3.8%
O=C1c2ccccc2C(=O)N1SC1CCCCC1 | -35.2% | ? | 44.7µM*
COc1ccc(CCNC(=O)c2cnn(-c3ccc(C)c(C)c3)c2NC(=O)c2ccco2)cc1OC | nt | -8.2% | 11.3%
COc1ccc(CCNC(=O)NCc2noc3ccccc23)c(OC)c1 | nt | -8.0% | ?
Cc1ccc(S(=O)(=O)N2CCCCC2)cc1NC(=O)CNC(C)c1ccc(Cl)c(Cl)c1 (configuration not stated) | 29.8% | 7.1% | -2.8%
CCC(=O)NC(c1cccs1)c1cc([N+](=O)[O-])c2cccnc2c1OC (configuration not stated) | 131.5% | ? | 39.8µM*
SMILES | AmpC inh no detg | AmpC detergent | Sm TGR block
Brc1ccc(C2Nc3cccc4cccc(c34)N2)s1 | -10.4% | -8.5% | 20µM*
CC(NC(=O)CN1c2cccc3cccc(c23)S1(=O)=O)c1ccc(S(N)(=O)=O)cc1 (configuration not stated) | -53.9% | -16.9% | -4.3%
CC(=O)Nc1c([N+](=O)[O-])cc2[nH]c(=O)[nH]c2c1[N+](=O)[O-] | -24.0% | -8.6% | 50.1µM*
COc1ccc(Nc2ccc(OC)cc2)cc1 | -18.9% | -2.1% | 39.8µM*
COc1ccc(Nc2ccc(Nc3ccc(OC)cc3)nn2)cc1 | -29.5% | -2.5% | -6.8%
COC(=O)[C@H]1C[C@H](O)CN1S(=O)(=O)c1ccc(Br)cc1F | -10.1% | nt | nt
CCCCn1c(O)c(C(C)=NCCN2CCCCC2)c(=O)[nH]c1=O | 27.1% | -2.6% | ?
C=CCn1c(Sc2ncc([N+](=O)[O-])s2)n[nH]c1=O | -45.3% | -5.9% | 0.224µM*
CC(C)(C)OC(=O)N1CCN(C(=O)c2[nH]cnc2C(=O)Nc2ccon2)CC1 | -11.1% | 3.2% | -0.2%
CN(Cc1ccnc2ccccc12)C(=O)C1CCC(=O)N(Cc2ccccc2F)C1 (configuration not stated) | 24.4% | 2.9% | 1.3%
COc1ccc(-c2nc(C#N)c(N3CCCCCC3)o2)cc1 | 7.08µM* | 9.2% | 2.3%
C#CCOCCOCCOCCNc1nc(N2CCN(C(=O)C(Cc3cc4ccccc4[nH]3)n3cc(C(N)Cc4ccc(O)cc4)nn3)CC2)nc(N2CCN(C(=O)C(CCC(=O)O)n3cc(C(N)C(C)CC)nn3)CC2)n1 (configuration not stated) | 200.1% | -10.4% | -31.7%
CC(=C/c1ccco1)/C=N/NC(=O)c1nnn(-c2nonc2N)c1CN(C)C | -14.3% | 6.3% | -14.8%
Cc1nc2ccn(Cc3ccco3)c(=O)c2cc1C(=O)N1CCN(c2ccccc2)CC1 | nt | -2.3% | -8.2%
COc1ccc2cc(C(=O)/C=C/c3cc(OC)c(O)c(OC)c3)ccc2c1 | 13.5% | 10.0% | -35.1%
CCOC(=O)c1ccc(N2C(=O)CC(N3CCCC(C)C3)C2=O)cc1 (configuration not stated) | 5.4% | -11.1% | 25.1µM*
Cc1ccc(Cl)cc1-n1c(=O)cc(N2CCN(C(=O)c3ccco3)CC2)[nH]c1=O | -13.7% | 2.5% | ?
COc1cccc(-c2nc(S(=O)(=O)c3ccc(C)cc3)c(N3CCCCCC3)o2)c1 | nt | 23.9% | 5.3%
COc1ccc(NC(=O)CSc2nc(-c3ccccc3)nc3cc(=O)[nH]n23)cc1 | nt | -0.6% | 2.5%
O=C(COC(=O)C1CCN(S(=O)(=O)c2cccs2)CC1)NCc1ccc(F)cc1 | 1.9% | 3.4% | 9.1%
Cc1ccc(C)c(S(=O)(=O)NCC(c2ccco2)N2CCc3ccccc3C2)c1 (configuration not stated) | -37.0% | ? | 1.2%
Clc1cccc(CSc2nnc(-c3cccnc3)n2Cc2ccco2)c1 | 33.7% | -12.1% | ?
Clc1ccc(C2CC(c3ccco3)n3ncnc3N2)cc1Cl (configuration not stated) | 63.0% | 5.4% | 11.2µM*
CC(OC(=O)C1CCN(c2ccc(C(F)(F)F)cn2)CC1)C(=O)Nc1cccc([N+](=O)[O-])c1 (configuration not stated) | -3.6% | -14.4% | 0.7%
O=[N+]([O-])c1cc([N+](=O)[O-])c2nonc2c1Nc1ccc(O)cc1 | -37.2% | 3.6% | 31.6µM*
SMILES | AmpC inh no detg | AmpC detergent | Sm TGR block
CN(CC(=O)NCc1ccco1)CC(=O)Nc1ccc(F)c(F)c1F | 15.5% | nt | nt
CCOC(=O)/C(C#N)=C/c1ccc(OC)c(OC)c1 | -11.3% | ? | 5.5%
Cc1cccc(N2CC(C(=O)Nc3nnc(SCC(=O)Nc4nccs4)s3)CC2=O)c1 (configuration not stated) | -31.5% | ? | -16.0%
O=C(COC(=O)CCN1C(=O)/C(=C\C=C\c2ccccc2)SC1=S)Nc1ccc(Br)cc1 | 17.8µM* | 3.0% | nt
COc1cc(-c2cc(OC)c3c(C)oc(C)c3c(=O)c2)ccc1OC(=O)c1ccccc1Cl | nt | 22.9% | -16.9%
N#CC1=C(N)OC2=C(C(=O)CC(c3ccccc3)C2)C1c1ccc2c(c1)OCO2 (configuration not stated) | -32.5% | -23.2% | -5.3%
Cc1occc1C(=O)NCCCCNC(=O)c1ccoc1C | -9.8% | -1.6% | -14.7%
CC(=O)Nc1ccccc1C(=O)N1CCN(Cc2ccc3c(c2)OCO3)CC1 | -1.0% | ? | -12.7%
S=C(NCCCN1CCOCC1)N(Cc1ccccc1)Cc1ccccc1 | 137.0% | -4.8% | 1.4%
CCCSc1cc(NCCOC(C)=O)c([N+](=O)[O-])c2nonc12 | -8.5% | ? | -3.0%
CCOC(=O)Cc1csc(NC(=O)/C=C/c2ccc(Cl)cc2)n1 | -14.2% | -0.8% | 4.9%
